What all share (assay): PBM binding z-score (relative to random genomic background probes); higher = stronger binding; sequences stand for … in GC…GCGATTGACAGCGTAGAATGAAGG
Assay [1] deals with FXR:RXRa (NR concentration 270 nM, RXRa partner concentration 90 nM). The method in brief: (§1)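 Custom Agilent 4×180K protein-binding microarrays carried double-stranded probes. Their 34-nt variable regions held direct-repeat seeds, single-nucleotide variants, half-site ablations and random human genomic background sequences. Arrays were incubated 1 h with ligand-free nuclear receptor dimers in PBS pH 7.4, 2% milk, 0.02% Triton X-100, 1 mM DTT, 0.2 mg/mL BSA and 0.4 mg/ml salmon testes DNA. Antibodies against each partner (one per run) detected binding, and scanned fluorescence was regression-normalized. Binding z-scores use random background probes as reference.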

Assay [2] has as its system LXRa:RXRa (NR concentration 270 nM, RXRa partner concentration 90 nM). The method in brief: as §1
For assay [3], the system named is LXRa homodimer (NR concentration 270 nM). Summed up:
as §1

For assay [4], the system named is LXRb:RXRa (NR concentration 270 nM, RXRa partner concentration 90 nM). Summed up: as §1
In assay [5] the test system is LXRb homodimer (NR concentration 270 nM). The method in brief:
as §1

The test system of assay [6] is PPARa:RXRa (NR concentration 270 nM, RXRa partner concentration 90 nM). Summed up:
as §1

Assay [7] deals with PPARg:RXRa (NR concentration 180 nM, RXRa partner concentration 90 nM). Summed up: as §1
Assay [8] concerns PPARg:RXRa 270nM:90nM, anti-RXR (NR concentration 270 nM, RXRa partner concentration 90 nM). Summed up:
as §1

Assay [9] deals with PPARg:RXRa 30nM:10nM, anti-RXR (NR concentration 30 nM, RXRa partner concentration 10 nM). Summed up: as §1
The subject of assay [10] is PPARg:RXRa 90nM:30nM, anti-RXR (NR concentration 90 nM, RXRa partner concentration 30 nM). The method in brief: as §1
The subject of assay [11] is PPARg:RXRa DBDmut IVT, anti-RXR (DBD mutation: RXRa K156A/R161A, NR concentration 270 nM, RXRa partner concentration 90 nM). Summed up: as §1
For assay [12], the system named is PPARg:RXRa IVT, anti-PPARg (NR concentration 270 nM, RXRa partner concentration 90 nM). The method in brief:
as §1

Assay [13] deals with PPARg DBDmut:RXRa IVT, anti-PPARg (DBD mutation: PPARg1 K132A/R137A, NR concentration 270 nM, RXRa partner concentration 90 nM). Summed up: as §1
The test system of assay [14] is PPARg DBDmut IVT, anti-PPARg (DBD mutation: PPARg1 K132A/R137A, NR concentration 270 nM). The method in brief:
as §1

In assay [15] the test system is PPARg homodimer (NR concentration 180 nM). The method in brief:
as §1

Assay [16] relates to PXR homodimer (NR concentration 270 nM). The method in brief: as §1
Assay [17] has as its system RARa:RXR (NR concentration 270 nM, RXRa partner concentration 90 nM). Summed up:
as §1

Assay [18] concerns RARa homodimer (NR concentration 270 nM). Summed up:
as §1

For assay [19], the system named is RARb:RXRa (NR concentration 270 nM, RXRa partner concentration 90 nM). Summed up:
as §1

Consider TGTCAGAGTTCAAAGGTAACGTAAGTATCCACAC, for which the PBM binding z-score was found to be 7.14 in [1]; 6.58 in [2]; 4.05 in assay [3]; 4.65 in [4]; 1.22 in assay [5]; 5.88 in [6]. The PBM binding z-score came to 7.19 in assay [7]; 6.65 in assay [8]; 3.88 in assay [9]; 5.98 in assay [10]; 0.11 in assay [11]; 3.16 in [12]. Moreover, the PBM binding z-score in assay [13] was 0.991; in assay [14] it was 1.01; in assay [15], 2.95; in assay [16], 5.44; in assay [17] it was 7.02; in assay [18] it was -0.164. The PBM binding z-score in assay [19] was 4.47.

Consider ATCAAAAGGTCGAAGGTGAGTATACCCACCCGAA, for which the PBM binding z-score in assay [1] came out at 5.02; in assay [2] it was 4; in assay [3], 0.531; in assay [4] it was 2.87; in [5], 0.821; in [6] it was 5.02. For the same sequence, the PBM binding z-score in [7] came out at 5.28; in assay [8], 5.42; in assay [9], 3.17; in assay [10], 4.75; in assay [11], 0.661; in assay [12], 2.86. Further, the PBM binding z-score in [13] was 1.48; in assay [14], 0.784; in [15] it was 2.7; in [16], -0.118; in assay [17], 4.72; in [18], 0.445. The sequence also showed a PBM binding z-score in [19] of 4.05.

As for ATATGTAGGTTAGCTGGCGTCATTCAGACTAGGC, the PBM binding z-score is -0.167 in assay [1]; 0.0704 in assay [2]; -0.277 in assay [3]; -0.239 in [4]; 0.141 in assay [5]; 1.69 in [6]. Further, the PBM binding z-score in assay [7] amounted to 2.61; in [8], 2.43; in assay [9], 0.729; in [10] it was 1.81; in assay [11], 6.56; in assay [12] it was 5.58. In addition, the PBM binding z-score in [13] was 1.28; in assay [14] it was 0.35; in assay [15], 0.334; in [16], -0.283; in [17], 0.227; in assay [18], 0.262. In [19], this sequence registered a PBM binding z-score of 0.462.

Regarding CGTCCAAGGTCAAGGGCAGTGAAAGAGACTCGAA, the PBM binding z-score stood at 7.12 in [1]; 4.83 in assay [2]; 0.283 in assay [3]; 3.68 in assay [4]; 0.0141 in assay [5]; 5.93 in assay [6]. Also, the PBM binding z-score in assay [7] came out at 5.48; in assay [8] it was 5.38; in [9] it was 1.76; in [10], 4.07; in assay [11], 2.83; in assay [12], 4. Further, the PBM binding z-score in assay [13] was 0.426; in [14], -0.438; in assay [15], 1.82; in [16], 0.609; in assay [17], 3.82; in assay [18], 1.15. The sequence also showed a PBM binding z-score in assay [19] of 5.64.

In the case of CTCGAAAGGTCGTCCTCAGGTGAGTATACCAAAC, the PBM binding z-score was found to be 4.94 in assay [1]; 3.75 in assay [2]; 0.547 in assay [3]; 3.32 in assay [4]; 0.328 in assay [5]; 4.54 in assay [6]. Further, the PBM binding z-score in assay [7] was found to be 2.08; in assay [8], 3.47; in assay [9], 0.492; in [10] it was 2.43; in assay [11], 0.175; in assay [12] it was 1.77. Further, the PBM binding z-score in assay [13] is 0.216; in assay [14] it was -0.144; in assay [15] it was 1.94; in assay [16], 0.134; in [17] it was 4.1; in assay [18], -0.0286. Further, in assay [19], the PBM binding z-score is 3.8.

On to ATATGTAGGTCAGCTGGGGTCATTCAGACTAGGC, for which the PBM binding z-score in [1] amounted to 6.69; in assay [2], 6.41; in assay [3] it was 5.01; in assay [4] it was 5.39; in [5], 1.51; in [6], 6.15. For the same sequence, the PBM binding z-score in assay [7] is 9; in [8] it was 7.13; in [9] it was 5.31; in assay [10] it was 7.16; in assay [11], 8.08; in assay [12], 8.21. Besides, the PBM binding z-score in [13] came to 5.33; in assay [14] it was 2.2; in assay [15], 4.29; in assay [16], 5.2; in assay [17] it was 6.74; in assay [18], 1.6. This sequence came in with a PBM binding z-score in assay [19] of 4.57.

Consider CGTCTAAGGTCAAAGGTCAGTGAAGAGATGACGG, for which the PBM binding z-score was found to be 8.79 in assay [1]; 7.27 in assay [2]; 4.41 in assay [3]; 6.95 in [4]; 2.67 in [5]; 7.45 in assay [6]. Besides, the PBM binding z-score is 11 in [7]; 8.6 in assay [8]; 8.75 in assay [9]; 10.3 in assay [10]; 4.71 in assay [11]; 5.84 in assay [12]. The PBM binding z-score in [13] came to 0.729; in assay [14], 0.828; in assay [15], 5.87; in assay [16] it was 2.61; in [17], 8.98; in assay [18] it was 4. This sequence also showed a PBM binding z-score in assay [19] of 6.07.

The values above are taken from the supplement of paper PMC6555819.
